Hits are enriched below; roughly 7.1% of the tested compounds scored in any of these assays.
p53 reactivator = qHTS assay for re-activators of p53 using a Luc reporter; H1299 p53-A138V BP100-luciferase reporter, luminescence, 24 h; Potency, µM (titrated, usually from 92.2 µM), for inactives: at the highest dose activity change, positive = activation, actives largely listed as activators; actives 0.063% (n = 320,000); note: % of control where 0% means no effect; nearly all actives have a fitted effect of over 45% in size
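p53-null H1299 cells stably carrying temperature-sensitive p53-A138V and a BP100-luciferase reporter were pinned with compounds (4-point, 1:5 series) and held 24 hrs at 37 deg C. Luminescence was read 10 min after detection reagent.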
ELG1 genotoxic = qHTS screen for small molecules that induce genotoxicity in human embryonic kidney (HEK293T) cells expressing luciferase-tagged ELG1; HEK293T ELG1-luciferase reporter, luminescence, 16 h; Potency, µM (highest dose often 46 µM), for the others: at the highest dose activity change, positive = activation, most hits filed as activators; actives 1.3% (n = 330,000); AID 504466, 2011; note: % of control where 0% means no effect; nearly all actives have a fitted effect of over 60% in size
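Genotoxic stress is detected as increased luminescence from luciferase-tagged ELG1 in HEK293T cells, measured with ONE-Glo after a 16 hr treatment at 37 °C.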
MCF10A rereplic = A quantitative high throughput screen for small molecules that induce DNA re-replication in MCF 10a normal breast cells. actives 2.9% (n = 350,000). Potency, µM (doses to about 46.1 µM), without a hit: at the top dose activity, positive = re-replication, most hits filed as activators. MCF 10A DNA re-replication, Hoechst nuclear intensity, 48 h; note: % of control where 0% means no effect; nearly all actives have a fitted effect of over 50% in size
A-T KAP1 phos = qHTS Assay for Identifying a Potential Treatment of Ataxia-Telangiectasia; F2112 A-T fibroblasts, KAP-1 phosphorylation AlphaLISA; neocarzinostatin DNA damage 30 min before lysis; Potency, µM (top dose mostly 57.5 µM), for the others: at the highest dose activation, usual class: activators; actives 0.19% (n = 320,000); AID 485349, 2010; note: % of control where 0% means no effect; nearly all actives have a fitted effect of over 45% in size
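hTERT-immortalized A-T patient fibroblasts (F2112), 500 cells/well in OPTI-MEM, 1% FBS, got compounds for 60 min, then NCS for 30 min at 37C. Lysates were then assayed for phospho-KAP-1 by AlphaLISA (anti-pKAP1 donor, anti-KAP1 acceptor beads), 6 hr at 25C.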
ELG1 repair inh = qHTS screen for small molecules that inhibit ELG1-dependent DNA repair in human embryonic kidney (HEK293T) cells expressing luciferase-tagged ELG1. actives 2.3% (n = 330,000). Potency, µM (highest dose often 46.1 µM), for the others: top-dose activity change, negative = inhibition, hits mostly inhibitors. HEK293T ELG1-luciferase reporter, luminescence, 16 h; DNA damage induced by 5-fluorouridine. AID 504467, 2011; note: % is set by controls: 0 for no effect and ±100 for the full control effect; nearly all actives have a fitted effect of over 55% in size
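In this reporter screen, reduction of luminescence relative to DMSO vehicle indicated activity. Compounds and 5-fluorouridine were added together to 2,000 cells per well, incubated for 16 hr at 37 °C, then developed with ONE-Glo.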
SW480 rereplic = A quantitative high throughput screen for small molecules that induce DNA re-replication in SW480 colon adenocarcinoma cells; SW480 DNA re-replication, Hoechst DNA content imaging, 48 h; Potency, µM (series often up to 46.1 µM), for inactives: at the highest dose re-replication activation, hits mostly activators; actives 1.8% (n = 340,000); AID 624297, 2012; note: % of control where 0% means no effect; nearly all actives have a fitted effect of over 55% in size
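250 cells/well; 23 nL cpd via pin tool; 48 hr, 37 C, 5% CO2; Hoechst 40 min; imager read of total nuclear intensity, ex 405/em 500-530 nm.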
An asterisk follows results filed as active. Calls come from the whole dose curve; as a rule, active = well fitted curve in the direction sought with a large enough effect; inconclusive = small, poorly fitted or top-dose-only effect, or another doubt; inactive = no such curve, though single readings can be large; an effect the other way counts as inactive or inconclusive. Potency is the fitted concentration of half-maximal effect.

Screening Cc1cc(NC(=O)COC(=O)C2CC(=O)N(c3cccc(C)c3C)C2)no1 (stereo not given) returned p53 reactivator -5%, ELG1 genotoxic 1%, MCF10A rereplic -5%, A-T KAP1 phos 7%, ELG1 repair inh -1% and SW480 rereplic -1%.
For O=C(Nc1sc2c(c1C(=O)O)CCCCC2)c1ccco1 the results were p53 reactivator 16%, ELG1 genotoxic inconclusive, MCF10A rereplic inconclusive, A-T KAP1 phos -4%, ELG1 repair inh inconclusive and SW480 rereplic -11%.
`CCOC(=O)C1CCN(CC(=O)Nc2c(C(=O)OC)[nH]c3ccccc23)CC1` gave p53 reactivator -5%, ELG1 genotoxic -10%, A-T KAP1 phos 9% and ELG1 repair inh inconclusive.
Screening CCn1c(SCC(=O)NC2CC2)nnc1C(C)Oc1ccccc1 (stereo not given) returned p53 reactivator -4%, ELG1 genotoxic 0%, MCF10A rereplic 2%, A-T KAP1 phos -5%, ELG1 repair inh 1% and SW480 rereplic 21µM*.
For CC(=O)N1CCN(c2ccc(NS(=O)(=O)c3ccc(C)cc3)cc2)CC1 the results were p53 reactivator -3%, ELG1 genotoxic -3%, MCF10A rereplic -4%, A-T KAP1 phos -9%, ELG1 repair inh 7% and SW480 rereplic -12%.
For CCOc1ccccc1C=NNC(=O)C(=O)NN=Cc1ccccc1OCC the results were MCF10A rereplic -6% and SW480 rereplic -13%.
`Cc1csc(=O)n1CC(=O)OCC(=O)c1c(N)n(CC(C)C)c(=O)n(C)c1=O` gave p53 reactivator 1%, ELG1 genotoxic -4%, MCF10A rereplic inconclusive, A-T KAP1 phos -2%, ELG1 repair inh inconclusive and SW480 rereplic 6.5µM*.
`Cn1cc(Br)c(C(=O)NN2C(=O)C3C(C2=O)C2C=CC3C23CC3)n1` (stereo not given) gave p53 reactivator 0%, ELG1 genotoxic 0%, MCF10A rereplic 0.73µM*, A-T KAP1 phos 1%, ELG1 repair inh 2% and SW480 rereplic 2%.
`CN(Cc1cc(Cl)cc(Cl)c1)CC(C(=O)c1ccccc1)c1ccccc1` (stereo not given) gave MCF10A rereplic 16µM* and SW480 rereplic 13µM*.
`O=C1N/C(=C\c2ccccc2)c2ccccc21` gave p53 reactivator 9%, ELG1 genotoxic inconclusive, MCF10A rereplic 18µM*, A-T KAP1 phos -1%, ELG1 repair inh 21% and SW480 rereplic inconclusive.
For COc1ccc(Cl)cc1NC(=O)Cn1c(C)csc1=O the results were p53 reactivator -6%, ELG1 genotoxic 1%, MCF10A rereplic 1%, A-T KAP1 phos -2%, ELG1 repair inh 6% and SW480 rereplic -4%.
Screening Cc1cc(C)c(C(CC(=O)c2cccs2)C(C#N)C#N)c(C)c1 (stereo not given) returned p53 reactivator inconclusive, ELG1 genotoxic 18µM*, MCF10A rereplic inconclusive, A-T KAP1 phos -1%, ELG1 repair inh inconclusive and SW480 rereplic inconclusive.

Screens as filed in PubChem BioAssay.
